Assay results reported in PubChem BioAssay AID430 (Sanford-Burnham Center for Chemical Genomics, 2006).
Screen size: about 63,000 compounds; about 1,100 (1.7%) were called active. Only a selection was taken, and actives are over-represented in it overall. Entries with a potency or affinity are not part of this list. Unmarked numbers belong to inactive results. Rule as the data show it: active = cytotoxicity above about 50%; inactive = the rest.

Assay: HPDE-C7 pancreatic duct cell viability loss – fluorescence, HTS (AID 430);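 also: cells exposed to compound for 48 hours before viability readout; 0% = vehicle and 100% = reference cytotoxic drug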
Settings: HPDE-C7 pancreatic duct cells viability, at 10 µM, hits give high values

Compared with Cn1c(N)c(C(=O)COC(=O)C2(c3ccccc3F)CCCC2)c(=O)n(C)c1=O, CC1Cc2nc(SCC(=O)N3CCc4ccccc43)n(C)c(=O)c2S1 (centres undefined) is lower in cytotoxicity: -7% for the first, -19.6% for the second.

Going from CCOCCCNC(=O)C(Cc1ccccc1)NC(=O)c1ccco1 (centres undefined) to CSCCC(NC(=O)c1ccccc1)C(=O)NCc1ccco1 (centres undefined), the cytotoxicity falls from -8.1% to -8.6%.

First: Cc1cc(C)c2c(CN3CCN(C)CC3)cc(=O)oc2c1
Second: CCN1CCN(Cc2cc(=O)oc3cc(C)cc(C)c23)CC1
The cytotoxicity of the first is lower: -8.5% for the first, 2.1% for the second.

First: O=c1ccnc(S/C=C/c2ccccc2)[nH]1
Second: Oc1ccc(CNc2ccccc2)c2cccnc12
The cytotoxicity of the first is lower: -11.2% for the first, 34.7% for the second.

Compared with O=C(Cn1c(=O)[nH]c2ccsc2c1=O)N1CCN(c2ccc(F)cc2)CC1, O=C(c1cccc(F)c1)N1CCN(c2cccc(Cl)c2)CC1 is higher in cytotoxicity: 9.5% for the first, 36.5% for the second.

Compared with Cc1nn(Cc2ccc(Cl)cc2)c(C)c1NC(=O)c1cc(-c2ccc3c(c2)OCO3)on1, Cc1ccc(Cn2nc(C)c(NC(=O)c3cc(-c4ccc5c(c4)OCO5)on3)c2C)cc1 is lower in cytotoxicity: 35.4% for the first, 16.2% for the second.

Going from O=C(c1ccc2c(c1)OCO2)N1CCCc2ccccc21 to O=C(Cn1cnc2ccccc2c1=O)c1ccc2c(c1)OCCO2, the cytotoxicity rises from -12.5% to -6.3%.

First: CN(C)S(=O)(=O)c1ccc(C(=O)Nc2ccccn2)cc1
Second: COc1ccc(C)cc1S(=O)(=O)N(CC(=O)O)c1ccccc1
The cytotoxicity of the first is higher: 0.8% for the first, -0.9% for the second.

Compared with COc1ccc(-n2c(Cc3cccn3C)nnc2SCC(=O)Nc2cc(Cl)ccc2OC)cc1, COc1ccc(C(=O)N2CCN(c3cccc(Cl)c3)CC2)c(OC)c1 is higher in cytotoxicity: -0.9% for the first, 44.1% for the second.

First: Cn1nnnc1SCC(=O)NCCc1ccc(Cl)cc1
Second: CCOC(=O)CC(=O)CSc1nc(N)c(C#N)c(-c2ccc(F)cc2)c1C#N
The cytotoxicity of the first is lower: -8.2% for the first, 5.6% for the second.

Going from CN1CCN(Cc2cc(COCc3ccccc3)c3cccnc3c2O)CC1 to Oc1c(CN2CCCCC2)cc(COCc2ccccc2)c2cccnc12, the cytotoxicity falls from -9.2% to -10.8%.

Compared with Oc1ccc(CNc2ccc(F)cc2)c2cccnc12, Oc1ccc(CNc2ccccc2F)c2cccnc12 is lower in cytotoxicity: 45.3% for the first, -4.7% for the second.

Going from Oc1ccc(CN2CCN(Cc3ccccc3)CC2)c2cccnc12 to COc1ccccc1N1CCN(Cc2cc(Br)c(O)c3ncccc23)CC1, the cytotoxicity falls from 6.2% to 5.1%.

First: COCc1cc(CN2CCCC2)c(O)c2ncccc12
Second: CCOc1ccc2ccccc2c1C(=O)N1CCOCC1
The cytotoxicity of the first is lower: -11.9% for the first, 2.5% for the second.

Going from CCCn1c(C)cc(=O)c2cc(NC(=O)c3ccccn3)ccc21 to COc1cccc(-c2cc(C(=O)Nc3c(C)nn(Cc4ccccc4C)c3C)no2)c1, the cytotoxicity falls from 16.1% to -3.2%.

Compared with COC(=O)CCCCCNc1ccc(C(=O)OC)cc1N, O=C(CCCCn1c(=S)[nH]c2ccsc2c1=O)NCc1ccco1 is higher in cytotoxicity: -12.1% for the first, -3% for the second.

Going from O=S(=O)(NCCc1csc(-c2ccccc2)n1)c1ccc2c(c1)OCCO2 to COc1ccc(OC)c(S(=O)(=O)n2nc(-c3ccccc3)cc2N)c1, the cytotoxicity falls from 6.2% to -13.7%.

First: Cc1ccc(C)c(N2CCN(C(=O)C3CCCN(S(=O)(=O)c4cnc[nH]4)C3)CC2)c1 (centres undefined)
Second: Cc1ccc(C(=O)N2CCN(c3cccc(Cl)c3)CC2)cc1C
The cytotoxicity of the first is lower: -3.6% for the first, 36.8% for the second.

First: COc1cccc(C2=NOC(C(=O)N3CCN(C(=O)c4ccco4)CC3)C2)c1 (centres undefined)
Second: COc1ccccc1C(=O)N1CCN(C(=O)COc2cccc(C)c2)CC1
The cytotoxicity of the first is lower: -8.5% for the first, -7.6% for the second.

Going from CC1=C(C(=O)NC(C)c2ccc3c(c2)OCCO3)C2(CCC(C)CC2)OC1=O (centres undefined) to Cc1ccc(CC2(O)CC(C)N(C)CC2C)c(C)c1 (centres undefined), the cytotoxicity falls from 10.7% to 0.1%.

Compared with CCCCOC(=O)CSc1nc(N)c(C#N)c(-c2ccc(OCC)cc2)c1C#N, CCCCOC(=O)CSc1nc(N)c(C#N)c(-c2ccc(OC)cc2)c1C#N is lower in cytotoxicity: 5.1% for the first, -16% for the second.

Going from CCOC(=O)CSc1nc(N)c(C#N)c(-c2ccc(OC)cc2)c1C#N to COc1ccc(C2CC(c3ccccc3)Nc3nc(NC(=O)c4cccs4)nn32)cc1 (centres undefined), the cytotoxicity rises from -6.1% to -3.4%.

First: CC(=NCC1CCNCC1)C1=C(O)CC(C)(C)CC1=O
Second: Cc1cc(C(=O)N2CCN(c3ncccn3)CC2)c(C)o1
The cytotoxicity of the first is lower: -8.1% for the first, 2.2% for the second.

First: CCOc1ccccc1-c1nn2c(Cc3ccccc3)nnc2s1
Second: CCOc1ccc(C(=O)N2CCN(c3ccccc3)CC2)cc1OCC
The cytotoxicity of the first is higher: -4.2% for the first, -51.5% for the second.

Going from NC(=O)C(F)(F)C12OC3C4C5CC(C6C5C3C61)C42 (centres undefined) to Cc1cc(C)cc(N2C(=O)C3C4C=CC(C4)C3C2=O)c1 (centres undefined), the cytotoxicity falls from -3.7% to -5.5%.

Going from CC(C)(C)Nc1cccccc1=O to Nc1nonc1C(=O)NC(c1ccccc1)c1ccccc1, the cytotoxicity rises from -8% to 3.4%.

Going from COc1ccc(S(=O)(=O)n2nc(-c3cc(OC)c(OC)c(OC)c3)cc2N)cc1OC to COc1ccccc1C(=O)N1CCN(c2cccc(Cl)c2)CC1, the cytotoxicity falls from -3.7% to -13%.

In the case of O=C(O)c1ccccc1C(=O)N1CCN(c2cccc(Cl)c2)CC1, the cytotoxicity is reported as 6.7%.

In the case of Cc1cc(C)c2c(CN3CCN(C/C=C/c4ccccc4)CC3)cc(=O)oc2c1, the cytotoxicity is reported as 69.9% (active).
With Cc1nn(Cc2ccc(Cl)c(Cl)c2)c(C)c1NC(=O)c1cc(-c2ccc3c(c2)OCO3)on1 the cytotoxicity was 54.7% (active).
With Oc1c(CN2CCOCC2)cc(COCc2ccccc2)c2cccnc12 the cytotoxicity was 60.7% (active).
For CCCCOc1ccc(-c2c(C#N)c(N)nc(SCC(N)=O)c2C#N)cc1, the cytotoxicity was 82.5% (active).
For CCOC(=O)CC(=O)CSc1nc(N)c(C#N)c(-c2ccc(Cl)cc2)c1C#N, the cytotoxicity was 54.7% (active).
With Cc1cc(C(=O)N2CCN(c3cccc(Cl)c3)CC2)c(C)o1 the cytotoxicity was 53.3% (active).
For CCOc1ccccc1C(=O)N1CCN(c2cccc(Cl)c2)CC1, the cytotoxicity was 62.2% (active).
In the case of O=C(c1c(Cl)nc2sccn12)N1CCN(c2cccc(Cl)c2)CC1, the cytotoxicity is reported as 75% (active).
With CCOc1ccc2ccccc2c1C(=O)N1CCN(c2ccccc2)CC1 the cytotoxicity was 50.5% (active).
